# Source: ChEMBL document CHEMBL4513216, “Probing the Open Global Health Chemical Diversity Library for Multistage-Active Starting Points for Next-Generation Antimalarials” (ACS Infect Dis, 2020)
# Hit rate of the full screen: of about 69,000 compounds, about 8,600 (12%) showed an effect of 50% or more. The sample as a whole holds a higher share of strong results than the screen did.
# Tested on: Plasmodium berghei
# Assay: Screen against P. berghei liver stage (PbLuc), transformed with Luciferase, at 10uM
# Format: functional, HepG2
# Conditions: tested at 10 uM
row,SMILES,INHIBITION [%]
1,O=C(NC1CCN(CC2CC2)C1)c1ccc(N2CCC(O)CC2)cc1 (centres undefined),77.7
2,CC(C)CCC(=O)N1CCN(C(=O)c2ccc3nccn3c2)CC1,24.2
3,COCCC1(CO)CCCN(C(=O)c2cc(=O)[nH]c(=O)[nH]2)C1 (centres undefined),0.33
4,CC1CN(C)c2ccccc2N(C(=O)c2ccc(=O)n(C)c2)C1 (centres undefined),31.8
5,CN1CCN(Cc2cnc3n2CCN(Cc2cccs2)C3)CC1,30.7
6,c1cncc(N2CCC(c3ccncc3)CC2)c1,26.221
7,CN(C1CCN(c2ccccn2)CC1)S(=O)(=O)N1CCOCC1,55.4
8,CN(C)c1ncnc2c1CCN(C(=O)c1cccnc1)CC2,20.6
9,CCn1cnc(NC(=O)N2CCC(c3ccc(F)cc3)C2)n1 (centres undefined),31.6
10,CN(C)CCN1CC2(CCCN(c3ncc(Cl)cc3F)C2)CCC1=O (centres undefined),37.7
11,Cc1cc(C)c(CNC(=O)N2CCOC(c3ccccc3)C2)c(=O)[nH]1 (centres undefined),31.9
12,O=C1CCCC2=Nc3nonc3NC(c3cc(Cl)ccc3F)C12 (centres undefined),76.8
13,CCc1ccc(S(=O)(=O)Nc2ccncc2)s1,-6.4
14,O=C(c1cccnc1)N1CCC2(CC1)CCN(Cc1ccccn1)C2=O,-20.1
15,Cc1cccc(C(=O)N2CCCCC2c2nc3cc(F)ccc3[nH]2)n1 (centres undefined),39.1
16,O=C(NCc1nccn1CCc1ccccc1)NCC1(O)CCC1,-4.15
17,O=C1CCC[C@]2(CN(S(=O)(=O)N3CCOCC3)C[C@H]2c2cccnc2)N1,41.5
18,CCN(Cc1noc(C2CCC2)n1)C(=O)c1cn2ccsc2n1,30
19,CCCS(=O)(=O)CC(=O)Nc1cc(CC(C)(C)C)n[nH]1,-45.9
20,O=C(NCc1ccco1)N1CCCCC1c1nc(C2CC2)no1 (centres undefined),16
21,CC(=O)N1CCc2c(nc(N(C)C)nc2NCCCn2ccnc2C)C1,71.3
22,CC(=O)Nc1ccc(CN2C[C@@H]3CC[C@H]2CN(c2ncccn2)C3)cc1,-8
23,COCCNC(=O)Cn1cc(OCc2ccccc2)c(=O)cc1CO,-8.66
24,Cc1cccnc1NC(=O)c1ccc(-n2ncc(C#N)c2N)cc1,25.6
25,CCCS(=O)(=O)N1C[C@@H](Oc2ncccc2F)[C@H]2OCCC[C@H]21,30.3
26,CC(=O)Nc1ccc(-c2ccccc2NC(=O)CN)cc1,-17.7
27,COc1cc(NC(=O)NCc2nccn2C)ccc1Br,50.8
28,O=C(CC1CCCCC1)NC1CCCc2nc(N3CCOCC3)ncc21 (centres undefined),25.6
29,c1cc(N2CCC(CN3CCOCC3)CC2)c2sccc2n1,73.8
